Results from PubChem BioAssay (Tox21).
Values without a mark were called inactive. The source made the active and inactive calls. The call rests on the fitted dose curve; in most records, active means well fitted curve in the direction sought with a large enough effect in the repeat runs; inconclusive means weak or mixed curves; inactive means flat fitted curve, though single readings scatter.

assay: qHTS assay to test for compound auto fluorescence at 535 nm (green) in HEK293 cell free culture (AID 720682); conditions: cell-free medium, green autofluorescence 485/535 nm, hits give high values; series mostly up to 91.3 µM; activity change: at the top concentration
Text: U.S. Tox21 Program National Center for Advancing Translational Sciences [NCATS] NIH Chemical Genomics Center [NCGC] U.S. Environmental Protection Agency [EPA] National Institutes of Environmental Health Sciences [NIEHS] National Toxicology Program [NTP] U.S. Food and Drug Administration [FDA] Tox21 Assay Overview: Compound auto fluorescence often interferes with screening of the compound library against various biological targets and signaling pathways. Some of these compounds may have fluorophoric properties. Such properties may interfere with the assay outputs resulting in false positives and/or negatives. To decrease such complications and ensure the compound activities are relevant in terms of biological response, the Tox21 10K compound library was screened for auto fluorescence. From the fluorophores used as reporter signals in our screening assays, the auto fluorescence equivalencies of compounds against three fluorophores have been evaluated: Triamterene, Fluorescein and Rose Bengal sodium for blue, green and red fluorescence, respectively. The fluorescence intensities were measured using Excitation/Emission wavelengths at 405/460nm, 485/535nm and 540/590nm for blue, green and red labels, respectively. This assay includes the green fluorescence data.
Tox21 Assay Protocol Summary: 5 uL of culture medium (DMEM containing 10% FBS) per well was dispensed into black wall/clear bottom 1536-well plates using a Multidrop Combi Dispenser (ThermoFisher Scientific, Waltham, MA). After 23 nL compound or DMSO vehicle was transferred into assay plate by a pintool work station (Kalypsys, San Diego, CA), fluorescence intensities in the assay plates were measured by an Envision (PerkinElmer, Shelton, CT) plate reader using three labels for measuring blue, green and red fluorescence at […] 460, 535 and 590nm respectively.
On the % scale 0 is the no-effect control and ±100 the full control effect.

SMILES	activity change	outcome
CCC(C)Nc1ccc(NC(C)CC)cc1 (stereo not given)	0.292% [at 95.7 µM]	
CC(NN)c1ccccc1 (stereo not given)	-0.0659% [at 46 µM]	
[O-][n+]1ccccc1SSc1cccc[n+]1[O-]	0.0548% [at 46 µM]	
C[C@@H]1C[C@H]2[C@@H]3CCC4=CC(=O)C=C[C@]4(C)[C@@]3(Cl)[C@@H](O)C[C@]2(C)[C@@]1(OC(=O)c1ccco1)C(=O)CCl	-0.0517% [at 18.6 µM]	
CCCCC(CC)COP(=O)(O)OCC(CC)CCCC (stereo not given)		inactive
CCC(Cl)C(Cl)C(Cl)CC(Cl)C(Cl)C(C)Cl (stereo not given)	0.0125%	
Oc1ccc(N=Nc2ccccc2)cc1	-0.105% [at 95.7 µM]	
CC1=C(/C=C/C(C)=C/C=C/C(C)=C/C=O)C(C)(C)CCC1	0.399%	
C/C=C(\C)C(=O)OCc1ccccc1	-0.0023%	
Cc1cc(=O)oc2cc(N(C)C)ccc12	-0.0169%	
Clc1ccc2cc3ccccc3cc2c1	0.0061%	
NC(=O)CC[C@@H]1NC(=O)[C@H](Cc2ccccc2)NC(=O)[C@H](Cc2ccc(O)cc2)NC(=O)CCSSC[C@@H](C(=O)N2CCC[C@H]2C(=O)N[C@@H](CCCN=C(N)N)C(=O)NCC(N)=O)NC(=O)[C@H](CC(N)=O)NC1=O		inactive
O=C(OC[C@H]1O[C@@H](OC(=O)c2cc(O)c(O)c(OC(=O)c3cc(O)c(O)c(O)c3)c2)[C@H](OC(=O)c2cc(O)c(O)c(OC(=O)c3cc(O)c(O)c(O)c3)c2)[C@@H](OC(=O)c2cc(O)c(O)c(OC(=O)c3cc(O)c(O)c(O)c3)c2)[C@@H]1OC(=O)c1cc(O)c(O)c(OC(=O)c2cc(O)c(O)c(O)c2)c1)c1cc(O)c(O)c(OC(=O)c2cc(O)c(O)c(O)c2)c1		inactive
C[C@H]1[C@H]2CC[C@H]3[C@@H]4CC=C5C[C@@H](N(C)C)CC[C@]5(C)[C@H]4CC[C@]23CN1C	-0.0118% [at 46 µM]	
CSc1cnc(C)cn1	-0.0333% [at 203 µM]	
O=C(O)c1ccc(Cl)c(Cl)c1	0.0677%	
CCCCc1oc2ccc(NS(C)(=O)=O)cc2c1C(=O)c1ccc(OCCCN(CCCC)CCCC)cc1	0.0358% [at 46 µM]	
COCCCC/C(=N\OCCN)c1ccc(C(F)(F)F)cc1	-0.0059% [at 46 µM]	
COc1ccc(CN2CCN(C(c3ccc(F)cc3)c3ccc(F)cc3)CC2)c(OC)c1OC	-0.0638% [at 46 µM]	
Cc1[nH]nc2c1N=C(c1ccccc1Cl)c1cc([N+](=O)[O-])ccc1N2	-0.328%	

SMILES	activity change	outcome
Cc1cc(O)c(C(C)(C)C)cc1Sc1cc(C(C)(C)C)c(O)cc1C	-0.066%	
Cc1cccc(CN2CCN(C(c3ccccc3)c3ccc(Cl)cc3)CC2)c1 (stereo not given)	-0.0053% [at 18.6 µM]	
Cc1cc2c(cc1C(F)(F)F)N(C(=O)Nc1ccc(Oc3cccnc3C)nc1)CC2	-0.023%	
O=c1[nH]sc2ccccc12	-0.0188%	
CCCC(C)c1ccccc1O (stereo not given)	-0.0887%	
ON=C1CCCC1	0.0112% [at 95.7 µM]	
CC(=O)SC[C@@H](Cc1ccccc1)C(=O)NCC(=O)OCc1ccccc1	-0.0233% [at 18.6 µM]	
C=CC(=O)OCC(CO)(COCC(COC(=O)C=C)(COC(=O)C=C)COC(=O)C=C)COC(=O)C=C	0.0672%	
O=[N+]([O-])c1cc([N+](=O)[O-])c2ccc(S(=O)(=O)O)cc2c1O	-0.539%	
NNC(=O)c1cccc(C(=O)NN)c1	-0.0272%	
S=c1[nH]c2ccccc2s1		inactive
C[n+]1ccn(Cc2ccccc2)c1	-0.0579%	
OC1(c2ccc(Cl)c(C(F)(F)F)c2)CCN(CCCC(c2ccc(F)cc2)c2ccc(F)cc2)CC1	-0.154% [at 46 µM]	
Cc1[nH]cnc1C[C@H]1CCc2c(C)c3ccccc3n2C1=O		inactive
NC(=NCCCCCCN=C(N)/N=C(\N)Nc1ccc(Cl)cc1)/N=C(\N)Nc1ccc(Cl)cc1		inactive
CC1=C(C(=O)OC(C)C)C(c2cccc([N+](=O)[O-])c2)C(C(=O)OC2CN(C(c3ccccc3)c3ccccc3)C2)=C(N)N1 (stereo not given)	0.0556% [at 46 µM]	
Oc1c(Cl)cc(Cl)c2cccnc12	0.0672% [at 46 µM]	
Nc1ccccc1O	-0.126%	
CC(C)(C)c1ccc(C(=O)CCCN2CCC(OC(c3ccccc3)c3ccccc3)CC2)cc1	-0.0548% [at 46 µM]	
OCc1c[nH]c2ccccc12	0.544%	
